# Measured values: PubChem BioAssay AID1724 (National Center for Advancing Translational Sciences (NCATS), 2009)
# Records with an inconclusive call do not appear. Active and inactive are the calls of the source. Calls come from the whole dose curve; as a rule, active = well fitted inhibition curve with a large enough effect; inconclusive = small, poorly fitted or top-dose-only effect, or effect the other way; inactive = no such curve, though single readings can be large or run the other way.
# Assay: Confirmation Concentration-Response Assay for Inhibitors of the ERK Signaling Pathway using a Homogeneous Screening Assay
# Conditions: HEK293 cells, hormone-stimulated phospho-ERK AlphaScreen; series mostly up to 40.9 µM
# Excerpt: qHTS Assay for Inhibitors of the ERK Signaling Pathway using a Homogeneous Screening Assay
# NIH Chemical Genomics Center [NCGC]
# NIH Molecular Libraries Screening Centers Network [MLSCN]
# Assay Submitter (PI): Dr. Wei Zheng, NCGC/NIH
# The Ras/extracellular-signal-regulated kinase (ERK) mitogen activated protein (MAP) kinase signaling pathway (ERK1/2 cascade) plays is a key role in transmitting signals from the cell surface to the nucleus (Nishida and Gotoh 1993; Chang and Karin, 2001). The cascade is initiated by the small G-protein Ras, which recruits Raf […], where activation occurs. Alternatively, this pathway can be activated by elevating intracellular cAMP.
# Activation of the ERK pathway is essential in increased cell division and cell survival. Sustained and constitutive activation of the ERK pathway, however, has been linked to uncontrolled cell proliferation, increased cell survival, and tumor progression. Thus, the ERK has been as an attractive target for cancer chemotherapy in the past few years (Sebolt-Leopold and Herrera, 2004). Given its physiological and pathological importance, assessment of ERK phosphorylation has been broadly performed in both basic research and drug discovery. Most assays for the measurement of ERK phosphorylation use the antibody-based detection methods, such as western blot and ELISA. These assays require multiple reagent additions with cell wash steps and are not suitable for high-throughput screening.
# The current cell-based ERK phosphorylation assay was performed using AlphaScreen platform. AlphaScreen is a two bead-based proximity-dependent chemical energy transfer luminescent assay platform. The assay reagents (ERK SureFire(TM) kit) were supplied from TGR BioSciences (Australia). In the presence of specific antibodies, phosphorylated ERK will bring "donor" and "acceptor" beads to a proximity range (<200 nm), and subsequently lead a chemical luminescent reaction upon exciting donor beads with 680 nm laser. To exclude the assay-related false positives, we used a biotinylated rabbit IgG to perform counter-screen. The biotinylated antibody mimics the phosphorylated ERK1/2 for bringing streptavidin coated beads and protein-A coated beads to a proximity range for the AlphaScreen detection.
# NCGC Assay Protocol Summary:
# HEK293 cells stably expressing type-1 vasopressin receptor (V1b) were maintained in DMEM medium (Invitrogen, Carlsbad, CA) at 37C under a humidified atmosphere containing 5% CO2 and 95% air. The medium contained 10% FBS, 2 mM L-glutamine, non-essential amino acid, pyruvate and 50 U/ml penicillin and 50 ug/ml streptomycin (Invitrogen). The aliquots of frozen cells were stored at -135C and used for the compound screening. All compounds were screened as titrations from 0.6 nM to 46 uM final concentration. Vasopressin was used to stimulate the ERK phosphorylation pathway. The ERK phosphorylation in cells was determined using an AlphaScreen assay kit provided by PerkinElmer. Data were normalized to the controls for basal activity (DMSO only) and 100% activation (25 nM vasopressin). AC50 values were determined from concentration-response data modeled with the standard Hill equation.
# (1) Seed 4 ul/well of resuspended frozen HEK293 cells containing 2000 cells in white 1536-well plates for overnight with 1% FBS at 37C under a humidified atmosphere containing 5% CO2 and 95% air.
# (2) Add 23 nL compounds in DMSO solution. The final titration was 0.6 nM to 46 uM.
# (3) Incubate at 37C for 30 min.
# (4) Dispense 0.5uL vasopressin (25 nM in final)
# (5) Incubate at 37C for 5 min.
# (6) Dispense 0.5uL of 1:2 diluted 5x lysis buffer.
# (7) Incubate at 37C for 10 min.
# (8) Dispense 1.5uL of mixture of activation buffer and reaction buffer with AlphaScreen beads (streptavidin donor beads and protein-A acceptor beads, 10 ng/well for each).
# (9) Incubate at room temperature for 5 hr.
# (10) Detect the assay plate in an EnVision plate reader (PerkinElmer) using the AlphaScreen detection mode.
# […]
row,Compound,Potency
1,c1ccc(-c2csc(-c3nc4ccccc4[nH]3)n2)cc1,35.5 µM (active)
2,N#CC(C#N)=c1ccc2c(c1)N1C3=C(CCCC3)CC3CCCCC31N=2 (stereo not given),5.01 µM (active)
3,O=C(Nc1nc(-c2ccccc2)cs1)c1ccc(N2CCOCC2)c([N+](=O)[O-])c1,7.08 µM (active)
4,COc1ccc(N=C2C(=Nc3ccc(OC)cc3)N(c3ccc(N(C)C)cc3)C(=S)N2c2ccc(OC)cc2)cc1,5.62 µM (active)
5,CCCNc1ncnc2sc(C)c(C)c12,inactive
6,Cc1cccc(CNc2ncnc3ccc(-c4cccnc4)cc23)c1,12.6 µM (active)
7,CCOc1ccc(/C(O)=C2/C(=O)C(=O)N(c3ncccn3)C2c2ccccc2)cc1 (stereo not given),inactive
8,CN(C)c1cc2c(Nc3ccc4c(cnn4Cc4ccccc4)c3)ncnc2cn1,inactive
9,CN(C)CCCn1cc(C2=C(c3c[nH]c4ccccc34)C(=O)NC2=O)c2ccccc21,1.26 µM (active)
10,COc1ccc2[nH]cc(CCNc3ncnc4ccc(-c5ccc(C(=O)N(C)C)cc5)cc34)c2c1,31.6 µM (active)
11,COc1ccc(C(=O)OC(COc2ccccc2)Cn2ccnc2)cc1 (stereo not given),15.8 µM (active)
12,O=C1c2ccc(O)c(O)c2C(=O)c2c(O)ccc(O)c21,inactive
13,COc1ccc(C(=O)c2ccc(Cl)c([N+](=O)[O-])c2)cc1,12.6 µM (active)
14,C=C[C@]1(C)CC(=O)[C@@]2(O)[C@@]3(C)C(O)CCC(C)(C)C3C(O)C(OC(C)=O)[C@@]2(C)O1 (stereo not given in full),inactive
15,CCC(=O)N1CCN(c2ccc(NC(=O)c3cc4ccccc4o3)cc2Cl)CC1,12.6 µM (active)
16,Cc1ccc(NNc2c(C)nc3ccccc3nc2=O)cc1,inactive
17,CN(C)c1ccc(-c2ccc3ncnc(NCc4ccccc4)c3c2)cc1,15.8 µM (active)
18,CS(=O)(=O)CCNCc1nc(-c2ccc3ncnc(Nc4ccc(OCc5cccc(F)c5)c(Cl)c4)c3c2)cs1,inactive
19,COc1ccc(C(=O)Nc2cccc(C(C)=O)c2)cc1S(=O)(=O)N1CCOCC1,inactive
20,CC1(C)OC(c2ccccc2)=C/C(=C/C=C2C(=O)c3ccccc3C2=O)O1,14.1 µM (active)

row,Compound,Potency
1,COc1cccc(/C=N/Nc2cc(-n3nc(C)cc3-c3ccccc3)ncn2)c1O,inactive
2,Cc1sc2ncnc(Sc3nnnn3-c3ccc(Cl)cc3)c2c1C,inactive
3,Cc1nc2ccccc2c2oc(C(=O)N3CCc4ccccc4C3)cc12,25.1 µM (active)
4,COc1ccc(CC(=O)Nc2cccc(-c3nnc(-c4cccc(C)c4)o3)c2)cc1OC,4.47 µM (active)
5,COc1cc(C(=O)Nc2nc(-c3cccs3)cs2)cc(OC)c1OC,12.6 µM (active)
6,Cn1c(=O)cc(Nc2ccccc2)c2c(=O)n(-c3ccccc3)c(=O)n(-c3ccccc3)c21,8.91 µM (active)
7,C=C[C@@]1(C)CC(=O)[C@@]2(O)[C@@]3(C)[C@@H](O)CCC(C)(C)[C@@H]3[C@H](O)[C@H](OC(C)=O)[C@@]2(C)O1,inactive
8,CCCN1C(=O)/C(=C2/C=Cc3ccccc3N2CC)SC1=S,11.2 µM (active)
9,Cc1ccc(Nc2ncnc3sc(C)c(C)c23)cc1,inactive
10,C=C[C@@]1(C)CC(=O)[C@@]2(O)[C@@]3(C)[C@@H](O)CCC(C)(C)[C@@H]3[C@H](OC(=O)CCN(C)C)[C@H](OC(C)=O)[C@@]2(C)O1,0.282 µM (active)
11,O=C(Nc1ccc(N2CCN(C(=O)c3ccccc3)CC2)cc1)c1cc2ccccc2o1,12.6 µM (active)
12,O=C(c1cccs1)c1no[n+]([O-])c1C(=O)c1cccs1,2 µM (active)
13,COc1ccc(CC(=O)Nc2cccc(-c3nnc(-c4ccc(C)cc4)o3)c2)cc1OC,5.62 µM (active)
14,Cc1sc2ncnc(Nc3ccccc3)c2c1C,inactive
15,Cn1nc(-c2ccc(Cl)cc2)nc2c(=O)n(C)c(=O)nc1-2,inactive
16,COc1ccc(C2=Nn3c(nnc3-c3ccccc3OC)SC2)cc1OC,2.24 µM (active)
17,O=C1c2ccccc2C(=O)c2c1cccc2N1CCCC1,17.8 µM (active)
18,C/C(=N\Nc1nnc(-c2ccccc2)c(-c2ccccc2)n1)c1cccc([N+](=O)[O-])c1,inactive
19,O=C(Nc1nccs1)c1cc2sccc2n1Cc1ccc(F)cc1,inactive
20,CCCN(CCC)S(=O)(=O)c1cccc(C(=O)Nc2ccc3c(c2)OCO3)c1,inactive
